According to PubChem BioAssay (NCATS):
Records with an inconclusive call do not appear. Calls of active or inactive are those of the source. Calls follow the shape of the dose curve; as a rule, active = well fitted curve in the direction sought with a large enough effect; inconclusive = small, poorly fitted or top-dose-only effect, or another doubt; inactive = no such curve, though single readings can be large; an effect the other way counts as inactive or inconclusive.

How the values were obtained:
[1] = Cellular Toxicity (caspase-3) Mesangial (AID 660); settings: mesangial cells, normalized: DMSO 0%, 100 µM tamoxifen 100%; at 91.7 µM (top of the series);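 also: combined caspase 3 and 7 activity read by Caspase-Glo luminescence; cells exposed to compound for 16 h before the caspase read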
Outline: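 Human renal glomerular mesangial cells, 1000/well, 5 h at 37 C before 16 h compound treatment. Caspase-Glo 3/7 luminescence after 20 min; normalized to DMSO and 100 uM tamoxifen, AC50 from Hill fit.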

[2] = Cellular Toxicity (caspase-3) H-4-II-E (AID 663); settings: H-4-II-E rat hepatoma, scaled: DMSO 0%, 100 µM tamoxifen 100%; at 92.2 µM (top of the series);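 also: cells exposed to compound for 16 hr before readout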
Outline: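 Apoptosis induction is scored as increased luminescence from caspase 3/7 substrate cleavage in rat hepatoma H-4-II-E cells exposed to compound for 16 hr. Activity is scaled between DMSO and 100 uM tamoxifen.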

[3] = Cellular Toxicity (caspase-3) Hek293 (AID 664); settings: HEK293 caspase-3 activation, DMSO = 0%, 100 µM tamoxifen = 100%; at 92.2 µM (top of the series);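 also: cells exposed to compound for 16 h at 37 °C before readout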
Outline: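 HEK293 cells in complete medium treated 16 h at 37 °C, then Caspase-Glo 3/7 luminescence read after 20 min at room temperature. Normalized to DMSO and 100 uM tamoxifen; AC50 from Hill fit of concentration-response.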

[4] = Cellular Toxicity (caspase-3) N2a (AID 665);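 also: compound exposure lasted 16 h at 37 °C before readout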
Outline: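 Mouse N2a neuroblastoma cells, 1500 per well, treated 16 h at 37 °C in complete medium; caspase-3/7 activity by Caspase-Glo luminescence after 1 h. Normalized to DMSO and 10 uM staurosporine; AC50 from Hill fits.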

[5] = Cellular Toxicity (caspase-3) NIH 3T3 (AID 666);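 also: caspase signal read after 16 h compound exposure; 0% = DMSO basal and 100% = 100 µM tamoxifen stimulation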
Outline: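 Mouse NIH 3T3 fibroblasts (1000/well) treated 16 h at 37 C; caspase-3/7 activity measured by Caspase-Glo 3/7 luminescence after 20 min. Normalized to DMSO and 100 uM tamoxifen; AC50 from Hill fits.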

[6] = Cellular Toxicity (caspase-3) Renal Proximal Tubule (AID 667); settings: Potency: caspase-3 activation;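 also: cells exposed to compound for 16 hours at 37 °C before detection; 0% = DMSO basal and 100% = 10 µM staurosporine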
Outline: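 Freshly isolated primary rat kidney proximal tubule cells, 1000/well, treated 16 hr at 37 °C, then Caspase-Glo 3/7 luminescence after 1 hr. Normalized to DMSO and 10 uM staurosporine; AC50 from Hill fit.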

[7] = target: Cytochrome P450 3A4 (Homo sapiens) (UniProt P08684); experiment: qHTS Assay for Inhibitors and Substrates of Cytochrome P450 3A4 (AID 884); also: % is scaled to controls: 0 for no effect and ±100 for the full control effect; nearly all actives have a fitted effect of over 50% in size
Outline: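 20 nM human CYP3A4 with 25 uM Luciferin-PPXE (at KM) in 200 mM KPO4, preincubated 10 min with compound; NADPH regeneration started a 60 min RT reaction. Luciferin detected by luminescence, normalized to 57 uM ketoconazole as full inhibition.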

[8] = Cell Viability - LYMP2-001 (AID 921);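 also: cells exposed to compound for 24 h at 37 °C; 0% = DMSO only and full inhibition = tetraoctylammonium bromide control wells; nearly all actives have a fitted effect of over 70% in size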
Outline: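 Human lymphoblastoid LYMP2-001 cells, 2500 per well, in complete medium, treated 24 h at 37 C. Viability from cellular ATP by CellTiter-Glo luminescence; AC50 from Hill-equation fits of qHTS concentration-response.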

[9] = target: Cytochrome P450 3A4 (Homo sapiens) (UniProt P08684); experiment: qHTS Assay for Activators of Cytochrome P450 3A4 (AID 885); also: nearly all actives have a fitted effect of over 65% in size
Outline: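 Signal was normalized against complete inhibition by 57 uM ketoconazole. The reaction used 20nM CYP3A4 with 25uM Luciferin-PPXE, 10-min compound preincubation and a 60-min NADPH-supported step at RT.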

Cytochrome P450 3A4 (Homo sapiens), sequence (P08684 whole entry, looked up): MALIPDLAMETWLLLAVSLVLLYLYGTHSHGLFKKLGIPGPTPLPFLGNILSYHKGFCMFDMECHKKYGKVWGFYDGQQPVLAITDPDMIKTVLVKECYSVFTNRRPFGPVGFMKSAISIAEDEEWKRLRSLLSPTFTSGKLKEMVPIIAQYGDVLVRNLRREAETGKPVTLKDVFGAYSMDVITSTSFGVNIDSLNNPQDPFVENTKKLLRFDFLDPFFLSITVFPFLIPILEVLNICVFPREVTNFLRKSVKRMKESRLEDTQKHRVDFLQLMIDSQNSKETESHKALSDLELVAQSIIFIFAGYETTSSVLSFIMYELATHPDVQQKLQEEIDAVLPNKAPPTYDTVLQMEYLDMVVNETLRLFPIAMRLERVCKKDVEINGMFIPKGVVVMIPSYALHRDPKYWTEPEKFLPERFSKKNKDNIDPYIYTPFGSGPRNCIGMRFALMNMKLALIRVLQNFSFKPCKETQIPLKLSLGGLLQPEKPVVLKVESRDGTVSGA

CCCC(C)CO (stereo not given)
inactive: caspase-3 activation [1] 0.885% | caspase-3 activation [2] 1.09% | caspase-3 activation [3] 1.12% | outcome [4] | outcome [5] | Potency [6] | Potency [7] | Potency [8]

Cc1ccc(N(C)C)cc1
inactive: caspase-3 activation [1] 0.102% | caspase-3 activation [2] -1.01% | caspase-3 activation [3] -0.882% | outcome [4] | outcome [5] | Potency [6] | Potency [7] | Potency [8]

CCCCCCCCCCCCOCC1CO1 (stereo not given)
inactive: caspase-3 activation [1] 1.85% | caspase-3 activation [2] 3.02% | caspase-3 activation [3] 2.47% | outcome [4] | outcome [5] | Potency [6] | Potency [7] | Potency [8]

CC(C)c1ccccc1
inactive: caspase-3 activation [1] -1.25% | caspase-3 activation [2] 0.504% | caspase-3 activation [3] -0.725% | outcome [4] | outcome [5] | Potency [6] | Potency [7] | Potency [8]

O=Cc1cccc(Br)c1
inactive: caspase-3 activation [1] 1.82% | caspase-3 activation [2] 2.2% | caspase-3 activation [3] 4.91% | outcome [4] | outcome [5] | Potency [6] | Potency [7] | Potency [8]

C/C=C1\CC2C=CC1C2 (stereo not given)
inactive: caspase-3 activation [1] -0.567% | caspase-3 activation [2] 0.51% | caspase-3 activation [3] -0.412% | outcome [4] | outcome [5] | Potency [6] | Potency [7] | Potency [8]

CSCCC=O
inactive: caspase-3 activation [1] 0.0965% | caspase-3 activation [2] -0.467% | outcome [4] | outcome [5] | Potency [6] | Potency [7] | Potency [8]

NC(=O)c1cccc([N+](=O)[O-])c1
inactive: caspase-3 activation [1] 0.906% | caspase-3 activation [2] -1.74% | caspase-3 activation [3] 2% | outcome [4] | outcome [5] | Potency [6] | Potency [7] | Potency [8]

CCC=O
inactive: caspase-3 activation [1] -0.374% | caspase-3 activation [2] 0.94% | caspase-3 activation [3] 1.43% | outcome [4] | Potency [6] | Potency [7]

CC(CCl)OC(C)CCl (stereo not given)
inactive: caspase-3 activation [1] -0.591% | caspase-3 activation [2] 0.133% | caspase-3 activation [3] 1.69% | outcome [4] | outcome [5] | Potency [6] | Potency [7] | Potency [8]

C=CC(=O)NC(C)C
inactive: caspase-3 activation [1] 1.12% | caspase-3 activation [2] 0.575% | outcome [4] | outcome [5] | Potency [6] | Potency [7] | Potency [8]

CC(C)N(C)C
inactive: caspase-3 activation [1] 0.455% | caspase-3 activation [2] 0.576% | caspase-3 activation [3] 1.04% | outcome [4] | outcome [5] | Potency [6] | Potency [7] | Potency [8]

C=C(C)C(=O)OCCCCCCCCCC
inactive: caspase-3 activation [1] -0.0364% | caspase-3 activation [2] -0.285% | caspase-3 activation [3] 2.37% | outcome [4] | outcome [5] | Potency [6] | Potency [7] | Potency [8]

Cc1cc(C2(c3cc(C)c(O)cc3C)OS(=O)(=O)c3ccccc32)c(C)cc1O
inactive: caspase-3 activation [1] -0.0933% | caspase-3 activation [2] 2.61% | caspase-3 activation [3] 4.58% | outcome [4] | outcome [5] | Potency [6] | outcome [9] | Potency [8]

CC(O)COC(C)(C)C (stereo not given)
inactive: caspase-3 activation [1] -1.28% | caspase-3 activation [2] -0.238% | caspase-3 activation [3] 2.41% | outcome [4] | outcome [5] | Potency [6] | Potency [7] | Potency [8]

Nc1cccc2c(=O)[nH][nH]c(=O)c12
inactive: caspase-3 activation [1] -0.301% | caspase-3 activation [2] 0.0355% | caspase-3 activation [3] -1.17% | outcome [4] | outcome [5] | Potency [6] | Potency [7] | Potency [8]

O=Cc1ccc(CO)o1
inactive: caspase-3 activation [1] -0.0811% | caspase-3 activation [2] 1.58% | caspase-3 activation [3] -1.08% | outcome [4] | outcome [5] | Potency [6] | Potency [7] | Potency [8]

O=Cc1ccc(C(=O)O)cc1
inactive: caspase-3 activation [1] 0.146% | caspase-3 activation [2] -0.315% | caspase-3 activation [3] -1.79% | outcome [4] | outcome [5] | Potency [6] | Potency [7] | Potency [8]
